A short description of test [1]: AP1 Signaling Pathway (AID 357; active = well fitted curve in either direction with a large enough effect, not every such curve was filed as active;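 note: ME-180 reporter cells stimulated with EGF at its EC50 level; % is set by controls: 0 for no effect and ±100 for the full control effect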). A digest of the protocol: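 Beta-lactamase reporter under AP-1 response element, ME-180 background. Stimulus: EC50 EGF. Compound exposure 5 h, 37 °C. Detection: CCF4, 2.5 h RT, 460/530 nm. Values: AC50 from titration.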
Test [2] can be described thus: NFAT Signaling Pathway (AID 444; active = well fitted curve in either direction with a large enough effect, not every such curve was filed as active;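 note: carbachol stimulus at about its EC50 of 1 µM final; % is set by controls: 0 for no effect and ±100 for the full control effect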). The note with it: Jurkat NFAT-bla M1, carbachol, beta-lactamase ratio, 5 h. The method, boiled down: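 Jurkat cells carrying an NFAT-driven β-lactamase reporter and co-transfected muscarinic M1 receptor were treated with compound plus carbachol (1 uM final, an EC50 level) for 5 h at 37 °C. CCF4 loading followed for 1 h at RT; 460/530 nm ratio gave %activity.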

Test [3] can be described thus: Stat Signaling Pathway (AID 446; active = well fitted curve in either direction with a large enough effect, not every such curve was filed as active;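 note: ME-180 cervical cancer cells given 40 pM IL-6 alongside compound; SIE-controlled beta-lactamase reporter measured as 460/530 nm FRET emission ratio; % is set by controls: 0 for no effect and ±100 for the full control effect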). The method, boiled down: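 FRET read-out (405 nm excitation, 460/530 nm emission) of a beta-lactamase reporter under a STAT-inducible element in ME-180 cervical carcinoma cells. Cells with compound receive 40 pM IL-6 for 5 h. Values are normalised to AC90 stimulation and AC90 JAK-inhibitor controls.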
For test [4], the target named is Glucocorticoid receptor (Homo sapiens) (UniProt P04150). The test is described as follows: GR-GFP Redistribution (AID 450;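 active = compounds whose dose series gives a full or clear partial fitted curve of increased nuclear translocation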; note: potency is the fitted concentration of half-maximal effect). To be noted: U2OS GR-GFP nuclear translocation, laser cytometry, 2 h.
For test [5] the target is unchanged. In words: GR-EFC Redistribution (AID 451; calls by dose curve; note: potency is the fitted concentration of half-maximal effect). The note with it: CHO-K1 GR-EFC translocation, beta-gal luminescence, 2 h. The method, boiled down: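 CHO-K1 cells stably expressing nuclear-localized β-gal enzyme acceptor and GR fused C-terminally to the enzyme donor fragment; ligand-driven nuclear translocation restores β-gal by complementation. Compounds titrated up to 46 uM final, 2 h at 37 °C; luminescence read.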

The target in test [6] is Mitogen-activated protein kinase 10 (Mus musculus) (UniProt Q61831). In words: JNK3 AlphaScreen Assay (AID 530; active = well fitted curve in either direction with a large enough effect, not every such curve was filed as active;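 note: kinase came from lysate of stimulated human HepG2 cells; signal reports phosphorylation of biotinylated GST-cJun 1-79 at Ser73 with 10 µM ATP; % is set by controls: 0 for no effect and ±100 for the full control effect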). The method, boiled down: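 Biotinylated GST-cJun(1-79) served as substrate for JNK3 in HepG2 lysates stimulated with IL-1beta and TNF-alpha. ATP was 10 uM final, pH 7.6. Ser73 phosphorylation was quantified by AlphaScreen (680 nm excitation).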
A general note: In Alpha technology, singlet oxygen from a donor bead excites a nearby acceptor bead.

The target in test [7] is 3',5'-cyclic-AMP phosphodiesterase 4B (Homo sapiens) (UniProt Q07343). In words: qHTS Assay for Inhibitors of PDE-IV (AID 607; active = well fitted activation curve with a large enough effect in the main read-out, with a control signal flat, not every such curve was filed as active; note: % of control where 0% means no effect). A digest of the protocol: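 Cell-based read-out of cAMP via a modified cyclic nucleotide-gated channel and membrane potential dye (535/590 nm) in HEK293 cells expressing PDE4 endogenously. Compounds tested up to 22.9 uM final; 100 uM RO 20-1724 reference.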
A general note: In qHTS, concentration-response curves come from the screen itself.

For test [8], the target named is Cytochrome P450 3A4 (Homo sapiens) (UniProt P08684). In words: qHTS Assay for Activators of Cytochrome P450 3A4 (AID 885). Note: nearly all actives have a fitted effect of over 65% in size. A digest of the protocol: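 Luminescent readout of luciferin formed from 25 uM Luciferin-PPXE (KM level) by 20 nM CYP3A4 in 200 mM KPO4, with 60 min NADPH-driven reaction at room temperature after 10 min compound exposure. Ketoconazole (57 uM) defined 100% inhibition.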

A short description of test [9]: qHTS Assay for Lipid Storage Modulators (AID 1519; calls by dose curve). To be noted: Drosophila S3 cells, BODIPY lipid droplet/cell ratio, laser cytometry, cells loaded with oleic acid. The method, boiled down:
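Cells seeded at 5,000 per well were treated with compounds over a concentration series and loaded with oleic acid (400 uM, as added). Lipid droplet fluorescence (488 nm excitation, 500-530 nm channel) was read by laser-scanning cytometry and normalized to 20 uM Triacsin C.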

Test [10] addresses Cytochrome P450 1A2 (Homo sapiens) (UniProt P05177). The test is described as follows: p450-cyp1a2 (AID 410; calls by dose curve; note: potency is the fitted concentration of half-maximal effect). The method, boiled down:
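Read-out is luminescence from luciferin produced by CYP1A2 demethylation of Luciferin-ME (100uM, at Km). Detection reagent stopped the 60 min NADPH-dependent reaction; signals were normalized to 57 uM furafylline.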

In test [11] the target is Luciferin 4-monooxygenase (Photinus pyralis) (UniProt P08659). In words: Biochemical firefly luciferase enzyme assay for NPC (AID 624030).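 Note: purified P. pyralis luciferase at 10 nM with luciferin and ATP substrate; 0% = DMSO and -100% = full luciferase inhibition by PTC124 control; nearly all actives have a fitted effect of over 70% in size.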 The method, boiled down:
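Counter-screen for direct inhibition of the luciferase enzyme by approved-drug library compounds, run at 10 nM enzyme in 50 mM Tris acetate (final). Luminescence was read within 5 min of enzyme-buffer addition and normalized to PTC124 versus DMSO (0%).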

A short description of test [12]: S16 Schwann cell PMP22 intronic element firefly luciferase assay (AID 624032).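 Note: plate controls were DMSO for no effect and PTC124 positive control mean for full effect; nearly all actives have a fitted effect of over 30% in size.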 The method, boiled down: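 Rat S16 Schwann cells stably carrying a PMP22 intronic element-driven Fluc reporter were seeded overnight, then exposed to compounds for 24 h at 37 °C. Luminescence was normalized to PTC124 (positive control) and DMSO (0% activity).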
Test [13] is described as follows: qHTS profiling for inhibitors of Plasmodium falciparum proliferation (AID 504749).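 Note: 0% = DMSO vehicle and full inhibition = artemisinin control; nearly all actives have a fitted effect of over 60% in size.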 The note with it: P. falciparum in erythrocytes, SYBR Green DNA, 72 h, at 12.8 µM (top of the series). The method, boiled down:
(§1)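 Fluorescence of SYBR Green-bound parasite DNA, read at 485/535 nm, served as the growth measure. Infected erythrocytes were cultured with compound 72 h; artemisinin (0.29 uM) and DMSO wells defined the normalization range.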

Test [14] relates to C2A. Described as above. The note with it: P. falciparum in erythrocytes, SYBR Green DNA, 72 h; series mostly up to 28.7 µM. A digest of the protocol: as §1
The subject of test [15] is CP185. The test is described as above. To be noted: P. falciparum in erythrocytes, SYBR Green DNA, 72 h; series mostly up to 28.7 µM. A digest of the protocol:
as §1

Test [16] concerns FAB9. The test is described as above. To be noted: P. falciparum in erythrocytes, SYBR Green DNA, 72 h; series mostly up to 28.7 µM. The method, boiled down: as §1
The nature of test [17]: Confirmation and Secondary Assay for Modulators of Hemoglobin Beta Chain Splicing at IVS2 654 locus (AID 910).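 Note: per-well total GFP intensity by laser scanning cytometry after 2-day treatment; % of control where 0% means no effect.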 A digest of the protocol:
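HeLa cells stably carrying EGFP interrupted by mutant beta-globin IVS2-654 intron (CMV-driven) were treated with compound for 2 days at 37C; corrected splicing was scored as total peak GFP intensity per well (488 nm excitation, 500-520 nm emission).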

Test [18] can be described thus: Confirmation and Secondary Assay for Modulators of Hemoglobin Beta Chain Splicing at IVS2 705 locus (AID 930).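 Note: HeLa cells stably expressing the EGFP-705 splicing reporter; GFP fluorescence per well restored by corrected splicing of the IVS2-705 intron in EGFP; % of control where 0% means no effect.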 A digest of the protocol:
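Stable HeLa line with EGFP disrupted by mutant beta-globin intron 2 (705). Overnight attachment, then 2 days of compound at 37C, 5% CO2. Signal: peak GFP intensity summed over objects 5-250 µm.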

In test [19] the target is Ubiquitin carboxyl-terminal hydrolase 1 (Homo sapiens) (UniProt O94782). In words: Inhibitors of USP1/UAF1: Pilot qHTS (AID 504865). Note: nearly all actives have a fitted effect of over 35% in size. Note: potency is the fitted concentration of half-maximal effect. A digest of the protocol: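 Kinetic fluorescence assay: 1nM USP1/UAF1, 15 min compound preincubation, then 150nM Ub-Rho; 480/540 nm.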
Test [20] has as its target Cytochrome P450 3A4 (Homo sapiens) (UniProt P08684). In words: qHTS Assay for Inhibitors and Substrates of Cytochrome P450 3A4 (AID 884). Note: potency is the fitted concentration of half-maximal effect; nearly all actives have a fitted effect of over 50% in size. A digest of the protocol:
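Luminescent readout of luciferin produced by CYP3A4 (20 nM) dealkylation of Luciferin-PPXE, 25 uM (its KM). NADPH-driven reaction ran 60 min at RT after 10 min compound preincubation; data scaled to 57 uM ketoconazole as 100% inhibition.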

Setting [21] is: measured here: cell count channel max response.
The mark [22] stands for this setting: measured here: lipid channel max response.

Results filed as inconclusive are left out. Active and inactive are the calls of the source. Unless noted, calls come from the whole dose curve; as a rule, active = well fitted curve in the direction sought with a large enough effect; inconclusive = small, poorly fitted or top-dose-only effect, or another doubt; inactive = no such curve, though single readings can be large; an effect the other way counts as inactive or inconclusive.

Chain of Glucocorticoid receptor (Homo sapiens) (P04150 whole entry, looked up, the tested form may be a part): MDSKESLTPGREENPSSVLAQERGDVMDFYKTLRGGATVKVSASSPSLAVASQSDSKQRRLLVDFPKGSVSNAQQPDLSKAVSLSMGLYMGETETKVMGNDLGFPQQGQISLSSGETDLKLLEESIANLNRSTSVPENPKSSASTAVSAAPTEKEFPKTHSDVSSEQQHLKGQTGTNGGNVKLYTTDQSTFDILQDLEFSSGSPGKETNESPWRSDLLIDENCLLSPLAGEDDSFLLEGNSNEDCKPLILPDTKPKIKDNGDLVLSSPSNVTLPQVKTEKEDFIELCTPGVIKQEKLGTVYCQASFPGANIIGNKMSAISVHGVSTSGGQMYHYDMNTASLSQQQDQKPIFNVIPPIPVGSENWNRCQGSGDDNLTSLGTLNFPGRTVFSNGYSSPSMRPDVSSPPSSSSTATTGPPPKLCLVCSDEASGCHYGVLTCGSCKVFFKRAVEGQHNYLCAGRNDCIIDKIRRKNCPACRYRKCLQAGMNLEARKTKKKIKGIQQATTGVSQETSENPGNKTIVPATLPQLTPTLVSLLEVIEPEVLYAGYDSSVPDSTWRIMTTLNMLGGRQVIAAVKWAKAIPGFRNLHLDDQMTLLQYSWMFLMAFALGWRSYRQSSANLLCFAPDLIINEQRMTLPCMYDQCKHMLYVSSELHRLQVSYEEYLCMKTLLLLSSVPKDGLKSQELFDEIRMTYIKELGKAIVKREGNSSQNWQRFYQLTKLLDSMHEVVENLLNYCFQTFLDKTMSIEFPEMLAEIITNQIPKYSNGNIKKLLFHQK
Chain of Cytochrome P450 1A2 (Homo sapiens) (P05177 whole entry, looked up): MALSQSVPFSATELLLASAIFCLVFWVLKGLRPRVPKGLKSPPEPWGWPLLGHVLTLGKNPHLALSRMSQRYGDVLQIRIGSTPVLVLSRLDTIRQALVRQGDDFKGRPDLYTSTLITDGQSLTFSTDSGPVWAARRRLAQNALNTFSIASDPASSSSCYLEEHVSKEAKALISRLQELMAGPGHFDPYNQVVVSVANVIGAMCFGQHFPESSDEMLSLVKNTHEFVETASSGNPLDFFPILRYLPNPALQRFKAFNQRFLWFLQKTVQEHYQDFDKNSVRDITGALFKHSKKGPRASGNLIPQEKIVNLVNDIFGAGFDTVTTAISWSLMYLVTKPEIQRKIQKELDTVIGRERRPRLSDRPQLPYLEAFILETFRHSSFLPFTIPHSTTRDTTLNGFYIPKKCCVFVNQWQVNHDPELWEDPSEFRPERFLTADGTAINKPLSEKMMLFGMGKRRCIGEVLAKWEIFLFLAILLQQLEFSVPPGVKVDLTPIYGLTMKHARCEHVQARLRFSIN
Chain of 3',5'-cyclic-AMP phosphodiesterase 4B (Homo sapiens) (Q07343 whole entry, looked up): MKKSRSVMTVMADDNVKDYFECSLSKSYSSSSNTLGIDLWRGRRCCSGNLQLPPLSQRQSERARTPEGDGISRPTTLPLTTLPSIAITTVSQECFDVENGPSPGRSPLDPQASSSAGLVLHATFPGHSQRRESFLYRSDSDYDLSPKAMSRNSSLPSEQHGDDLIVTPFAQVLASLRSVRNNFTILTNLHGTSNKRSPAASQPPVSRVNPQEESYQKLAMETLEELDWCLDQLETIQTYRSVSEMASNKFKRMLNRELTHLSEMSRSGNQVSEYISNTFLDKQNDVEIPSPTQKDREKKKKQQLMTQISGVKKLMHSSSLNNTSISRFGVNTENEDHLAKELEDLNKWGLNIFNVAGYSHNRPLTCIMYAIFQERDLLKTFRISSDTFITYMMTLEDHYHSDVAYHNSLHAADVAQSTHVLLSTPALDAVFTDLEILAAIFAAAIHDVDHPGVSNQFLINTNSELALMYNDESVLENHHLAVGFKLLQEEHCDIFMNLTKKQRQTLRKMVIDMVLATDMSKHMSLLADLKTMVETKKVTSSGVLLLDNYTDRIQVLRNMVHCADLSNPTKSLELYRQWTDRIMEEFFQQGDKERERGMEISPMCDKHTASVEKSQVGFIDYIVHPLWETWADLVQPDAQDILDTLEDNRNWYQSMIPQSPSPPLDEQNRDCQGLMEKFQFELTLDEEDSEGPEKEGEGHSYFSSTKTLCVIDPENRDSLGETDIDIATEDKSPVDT
Chain of Cytochrome P450 3A4 (Homo sapiens) (P08684 whole entry, looked up): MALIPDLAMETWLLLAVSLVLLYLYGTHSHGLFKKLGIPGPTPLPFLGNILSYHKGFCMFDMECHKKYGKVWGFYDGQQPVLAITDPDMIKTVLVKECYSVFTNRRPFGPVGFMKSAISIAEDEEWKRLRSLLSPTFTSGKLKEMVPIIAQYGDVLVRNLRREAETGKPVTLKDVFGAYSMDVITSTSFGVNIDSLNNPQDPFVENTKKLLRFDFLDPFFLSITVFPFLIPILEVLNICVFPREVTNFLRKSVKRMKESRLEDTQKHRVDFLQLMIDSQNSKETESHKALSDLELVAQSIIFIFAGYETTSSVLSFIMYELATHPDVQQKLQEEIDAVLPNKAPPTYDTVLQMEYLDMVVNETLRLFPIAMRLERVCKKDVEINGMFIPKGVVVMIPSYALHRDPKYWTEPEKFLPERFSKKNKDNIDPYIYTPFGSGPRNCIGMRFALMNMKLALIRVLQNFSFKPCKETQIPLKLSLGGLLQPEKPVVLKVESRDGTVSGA
Chain of Luciferin 4-monooxygenase (Photinus pyralis) (P08659 whole entry, looked up): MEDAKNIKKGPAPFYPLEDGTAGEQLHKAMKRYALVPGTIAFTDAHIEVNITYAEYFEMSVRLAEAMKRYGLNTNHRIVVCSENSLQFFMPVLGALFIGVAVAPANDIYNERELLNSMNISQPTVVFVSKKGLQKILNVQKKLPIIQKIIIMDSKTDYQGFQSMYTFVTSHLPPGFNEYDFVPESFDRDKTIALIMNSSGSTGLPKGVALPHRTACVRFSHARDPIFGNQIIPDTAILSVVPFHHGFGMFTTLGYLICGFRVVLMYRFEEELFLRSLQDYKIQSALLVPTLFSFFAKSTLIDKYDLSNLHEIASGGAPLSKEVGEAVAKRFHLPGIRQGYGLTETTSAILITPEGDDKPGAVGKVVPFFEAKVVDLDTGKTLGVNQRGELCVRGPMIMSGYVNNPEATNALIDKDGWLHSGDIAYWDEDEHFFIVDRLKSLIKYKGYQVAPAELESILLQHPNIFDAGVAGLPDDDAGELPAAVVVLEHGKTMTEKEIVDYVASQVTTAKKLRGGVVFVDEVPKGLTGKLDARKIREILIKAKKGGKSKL
Chain of Ubiquitin carboxyl-terminal hydrolase 1 (Homo sapiens) (O94782 whole entry, looked up): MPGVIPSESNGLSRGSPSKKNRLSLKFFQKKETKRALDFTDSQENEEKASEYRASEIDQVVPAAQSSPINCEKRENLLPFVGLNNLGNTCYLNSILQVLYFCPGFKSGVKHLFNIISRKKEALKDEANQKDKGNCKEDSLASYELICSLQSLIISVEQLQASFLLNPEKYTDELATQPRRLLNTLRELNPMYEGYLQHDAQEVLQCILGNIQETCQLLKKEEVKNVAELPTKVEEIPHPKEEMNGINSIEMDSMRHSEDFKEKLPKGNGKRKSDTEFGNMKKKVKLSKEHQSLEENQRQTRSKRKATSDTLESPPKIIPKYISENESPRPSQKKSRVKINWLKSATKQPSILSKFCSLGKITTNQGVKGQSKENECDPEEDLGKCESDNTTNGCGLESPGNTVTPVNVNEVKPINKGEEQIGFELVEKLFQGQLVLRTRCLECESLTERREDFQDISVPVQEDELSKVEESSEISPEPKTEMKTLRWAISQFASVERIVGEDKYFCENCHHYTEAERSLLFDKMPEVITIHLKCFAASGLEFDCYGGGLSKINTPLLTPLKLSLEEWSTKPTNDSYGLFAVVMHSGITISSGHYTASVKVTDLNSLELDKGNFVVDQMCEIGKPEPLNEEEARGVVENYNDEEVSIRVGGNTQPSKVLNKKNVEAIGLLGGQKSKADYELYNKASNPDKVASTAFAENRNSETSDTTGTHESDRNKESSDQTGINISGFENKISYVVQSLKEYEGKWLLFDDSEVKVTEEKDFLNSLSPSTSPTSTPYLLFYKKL

`Cc1nc2cnc(N3CCNCC3)nc2n(C)c1=O`: the molecule was called inactive in test [1], in test [3] and in test [6]. Moreover, the values for the activity change, negative = inhibition in test [2] (at 7.69 µM (top of the series)) and in test [9] (at 57.5 µM (top of the series)) were 5.09% (inactive) and 5.19% (inactive), respectively. Also, the values for the Potency in test [4] and in [5] were > 9.22 µM (inactive) and > 46 µM (inactive), respectively. In addition, the Potency result in test [7] and in test [8] was “inactive” each time. Further, the max response was 18.7% in [9] (setting [21]) and 25.8% in test [9] (setting [22]).

For `C[C@H]1CN(C2CCC(C#N)(c3ccc(F)cc3)CC2)CC[C@@]1(C(=O)O)c1ccccc1` (stereo not given in full), the result in [1], in test [3] and in test [6] was inactive. Besides, the Potency result in test [10], in test [7], in test [11], in test [12], in test [14] and in test [15] was “inactive” each time. The Potency result in test [16] is “inactive”. Moreover, the activity change, negative = inhibition was -14% (inactive) in test [2] (at 17.2 µM (top of the series)) and -3.1% (inactive) in [9] (at 25.7 µM (top of the series)). The Potency in [4] and in test [5] was > 20.6 µM (inactive) each time. The max response was -19.6% in [9] (setting [21]) and -20.8% in test [9] (setting [22]). Moreover, the activity, negative = inhibition was 1.54% (inactive) in test [13] (parasite line A) and 12.6% (inactive) in [13] (parasite line B).

For the molecule `c1ccc(N=Nc2ccccc2)cc1`, the molecule was called inactive in [6]. Further, the Potency result in test [17], in [18] and in test [19] was “inactive” in each case. The activity change, negative = inhibition in test [9] (at 57.5 µM (top of the series)) is -5.75% (inactive). The max response is -21.5% in test [9] (setting [21]) and -24.4% in test [9] (setting [22]).

Take `CC(C)NC(=O)N1CCC2(CCNCC2)CC1`: the outcome in test [1], in test [3] and in test [6] was inactive. The Potency entry in test [7] is “inactive”. Moreover, the activity change, negative = inhibition in test [9] (at 57.5 µM (top of the series)) is 4% (inactive). Further, the max response is 1.41% in test [9] (setting [21]) and 7.12% in test [9] (setting [22]).

Consider `O=C(Oc1ccccc1)N1CCC2(CCCN(C(c3ccccc3)c3ccccc3)C2)CC1`, for which the Potency result in test [10] and in [7] was “inactive” in each case. The result in test [6] was inactive. The activity change, negative = inhibition in test [9] (at 57.5 µM (top of the series)) was 6.26% (inactive). In addition, the max response in [9] (setting [21]) came to 7.72%; in test [9] (setting [22]), 16.7%.

With `CC(C)C[C@H]1C(=O)N2CCC[C@@H]2[C@@]2(O)O[C@](NC(=O)[C@@H]3C=C4c5cccc6[nH]cc(c56)C[C@@H]4N(C)C3)(C(C)C)C(=O)N12`, the call in test [1], in test [3] and in [6] was inactive. Besides, the Potency in test [10] is 12.6 µM (active); in [4], > 20.6 µM (inactive); in test [5], > 20.6 µM (inactive); in test [20] it was 2 µM (active); in [19], 14.1 µM (active). In addition, the activity change, negative = inhibition in [2] (at 17.2 µM (top of the series)) is -19.6% (inactive); in [9] (at 25.7 µM (top of the series)), 1.16% (inactive). Moreover, the Potency entry in test [7] and in test [8] was “inactive” in each case. Besides, the max response was -5.41% in test [9] (setting [21]) and -4.79% in [9] (setting [22]).

In the case of `CC(C)c1c(CN(C)[C@@H](C)Cc2ccccc2)n(C)n(-c2ccccc2)c1=O`, the call in test [1], in test [3] and in [6] was inactive. Also, the Potency entry in [10], in test [7], in [8], in test [11], in test [12] and in [14] was “inactive” each time. In addition, the Potency entry in [15] and in test [16] was “inactive” each time. The activity change, negative = inhibition was -17.7% (inactive) in test [2] (at 17.2 µM (top of the series)) and -3.14% (inactive) in [9] (at 25.7 µM (top of the series)). In addition, the Potency in test [4] was > 20.6 µM (inactive). For the same molecule, the max response in test [9] (setting [21]) is -13.6%; in [9] (setting [22]) it was -14.7%. Moreover, the activity, negative = inhibition in test [13] (parasite line A) was 6.98% (inactive).

For the origin of these results see PubChem BioAssay (NCATS).
